Inconclusive results are not listed. Calls of active or inactive are those of the source. Unless noted, calls follow the shape of the dose curve; as a rule, active = well fitted curve in the direction sought with a large enough effect; inconclusive = small, poorly fitted or top-dose-only effect, or another doubt; inactive = no such curve, though single readings can be large; an effect the other way counts as inactive or inconclusive.
Key:
[1] = qHTS to identify inhibitors of the type 1 interferon - major histocompatibility complex class I in skeletal muscle: primary screen against the NCATS Pharmaceutical Collection (AID 1347407);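 also: luminescence of HiBiT knocked into endogenous HLA-B as interferon-induced MHC class I level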
How it was run: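 Luminescence from HiBiT-tagged endogenous HLA-B*08:01 served as the read-out of IFN-beta-induced MHC class I in CRISPR-engineered C25cl48 myoblasts. Cells received 4 ng/ml IFN-beta plus compound (high final 46 uM, […]) for 24 h.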

[2] = target: Protein phosphatase 1D (Homo sapiens) (UniProt O15297); assay: RapidFire Mass Spectrometry qHTS Assay for Modulators of WT P53-Induced Phosphatase 1 (WIP1) (AID 1347424);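 also: amount of dephosphorylated VEPPL-S-QETFS peptide product formed by WIP1; series mostly up to about 63 µM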
Protein phosphatase 1D (Homo sapiens), sequence (O15297 whole entry, looked up): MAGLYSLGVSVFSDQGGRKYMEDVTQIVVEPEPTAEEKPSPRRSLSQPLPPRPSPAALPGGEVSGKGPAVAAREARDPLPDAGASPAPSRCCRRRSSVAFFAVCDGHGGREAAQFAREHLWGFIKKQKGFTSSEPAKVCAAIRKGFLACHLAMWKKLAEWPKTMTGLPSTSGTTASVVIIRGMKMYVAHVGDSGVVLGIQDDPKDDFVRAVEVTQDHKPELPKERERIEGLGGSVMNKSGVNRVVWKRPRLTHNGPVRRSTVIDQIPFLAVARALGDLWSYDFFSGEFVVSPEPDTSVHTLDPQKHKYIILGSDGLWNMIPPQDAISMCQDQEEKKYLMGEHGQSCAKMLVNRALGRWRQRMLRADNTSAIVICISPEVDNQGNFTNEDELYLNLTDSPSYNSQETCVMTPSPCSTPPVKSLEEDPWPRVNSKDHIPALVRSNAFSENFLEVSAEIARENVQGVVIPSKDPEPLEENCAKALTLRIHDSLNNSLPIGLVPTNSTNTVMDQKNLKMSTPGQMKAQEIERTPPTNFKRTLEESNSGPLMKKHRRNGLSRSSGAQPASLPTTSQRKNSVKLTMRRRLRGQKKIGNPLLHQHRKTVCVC
How it was run: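 RapidFire mass spectrometry measured dephosphorylated peptide after 5 min room-temperature reaction of 2 uM VEPPL-pS-QETFS with 10 nM WIP1 (50 mM Tris-HCl pH 7.5, 30 mM MgCl2, 0.1 mM EGTA, BSA), following 1 hr compound preincubation; 1 uM isotope-labelled product standard.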

[3] = target: Protein phosphatase 1D (Homo sapiens) (UniProt O15297); assay: Rhodamine-PBP qHTS Assay for Modulators of WT P53-Induced Phosphatase 1 (WIP1) (AID 1347425)
How it was run: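 5 nM WIP1 + 10 uM Rh-PBP, 50 mM Tris pH 7.5, 30 mM MgCl2, 1 mM TCEP, 0.1 mM EGTA, BSA; cpds pinned, 1 hr RT; + 10 uM phosphopeptide; fluorescence 1-min reads x 11 min; delta = f1 - f0.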

[4] = Primary qHTS for inhibitors of La Crosse Virus (LACV) - induced cell death in SH-SY5Y cells (AID 1508616);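 also: top concentration of the series differs between compounds; higher means more rescue of cells from virus-induced death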
How it was run: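 Rescue of virus-induced death was read as ATPLite luminescence after 6 days at 37C, scaled between DMSO wells with LACV and without virus. Cells were SH-SY5Y, 6000/well, infected at 0.01 MOI after compound addition.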

[5] = target: Calcium and integrin-binding protein 1 (Homo sapiens) (UniProt Q99828); assay: Primary qHTS for Identification of Calcium Integrin Binding Protein 1 (CIB1) Competitor (AID 1508620);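 also: GST tagged CIB1 binding a fluorescein labelled alphaIIb integrin peptide tracer; top concentration of the series differs between compounds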
Calcium and integrin-binding protein 1 (Homo sapiens), sequence (Q99828 whole entry, looked up): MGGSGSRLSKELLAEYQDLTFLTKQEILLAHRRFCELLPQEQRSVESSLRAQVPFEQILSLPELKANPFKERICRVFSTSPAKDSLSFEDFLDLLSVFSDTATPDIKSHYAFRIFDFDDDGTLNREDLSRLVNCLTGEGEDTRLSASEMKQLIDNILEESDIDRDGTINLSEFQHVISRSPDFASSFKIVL
How it was run: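 CIB1-GST (1 uM final) and compound incubated 15 min at room temperature before adding FITC-alphaIIb peptide tracer (100 nM final). Competition for binding read by fluorescence polarization (ex 480, em 540) after another 15 min at room temperature.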

[6] = Primary qHTS for small molecule stabilizers of the endoplasmic reticulum resident proteome: Secreted ER Calcium Modulated Protein (SERCaMP) assay (AID 1508630)
How it was run: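 The SH-SY5Y reporter protocol was run at 3 concentrations up to 38.3 uM (primary) or 11 concentrations (follow-up): 16 h compound, 100 nM thapsigargin for 4 h, then extracellular luciferase luminescence.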

[7] = A High-Content qHTS Against Drug Library for the Identification of Small Molecules that Inhibit DYT1 Early Onset Primary Dystonia-Associated Cell Pathology (AID 1645839; calls by dose curve; also: series mostly up to about 46 µM)
How it was run: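 High-content imaging quantified EGFP-TorsinA mislocalization in HEK293-derived cells inducibly expressing DYT1 mutant torsinA, after 48 h exposure to compound given together with tetracycline induction. Cell count served as a toxicity channel alongside %pathology.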

[8] = target: Cytochrome P450 2D6 (Homo sapiens) (UniProt P10635); assay: Cytochrome P450 family 2 subfamily D member 6 (CYP2D6) small molecule antagonists: luciferase biochemical (cell-free) qHTS assay (AID 1645840; active = well fitted curve in the direction sought with a large enough effect in the repeat runs; an effect the other way counts as inactive or inconclusive; also: series mostly up to about 57 µM; nearly all actives have a fitted effect of over 55% in size)
Cytochrome P450 2D6 (Homo sapiens), sequence (P10635 whole entry, looked up): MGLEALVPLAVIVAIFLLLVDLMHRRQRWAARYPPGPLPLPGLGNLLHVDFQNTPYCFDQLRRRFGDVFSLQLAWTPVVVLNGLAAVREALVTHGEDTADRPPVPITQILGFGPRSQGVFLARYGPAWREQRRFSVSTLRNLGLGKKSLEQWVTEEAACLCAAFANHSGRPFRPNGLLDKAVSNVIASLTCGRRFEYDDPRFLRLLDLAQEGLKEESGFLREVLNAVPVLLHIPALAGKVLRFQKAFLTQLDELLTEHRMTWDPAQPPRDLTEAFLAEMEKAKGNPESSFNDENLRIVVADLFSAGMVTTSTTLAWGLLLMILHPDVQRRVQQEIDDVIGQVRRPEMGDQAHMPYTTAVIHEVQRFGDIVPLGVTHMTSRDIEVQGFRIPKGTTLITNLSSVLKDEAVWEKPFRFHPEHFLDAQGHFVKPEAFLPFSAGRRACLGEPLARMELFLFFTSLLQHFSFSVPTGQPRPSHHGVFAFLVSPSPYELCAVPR
How it was run: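 P450-Glo CYP2D6 system: proluciferin substrate converted by enzyme to luciferin, read by luminescence proportional to activity. Enzyme-substrate mix with compound 10 min at room temperature, then NADPH regeneration 1 h before detection reagent.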

[9] = target: Cytochrome P450 3A4 (Homo sapiens) (UniProt P08684); assay: Cytochrome P450 family 3 subfamily A member 4 (CYP3A4) small molecule antagonists: luciferase qHTS assay (AID 1645841; active = well fitted curve in the direction sought with a large enough effect in the repeat runs; an effect the other way counts as inactive or inconclusive; also: nearly all actives have a fitted effect of over 45% in size)
Cytochrome P450 3A4 (Homo sapiens), sequence (P08684 whole entry, looked up): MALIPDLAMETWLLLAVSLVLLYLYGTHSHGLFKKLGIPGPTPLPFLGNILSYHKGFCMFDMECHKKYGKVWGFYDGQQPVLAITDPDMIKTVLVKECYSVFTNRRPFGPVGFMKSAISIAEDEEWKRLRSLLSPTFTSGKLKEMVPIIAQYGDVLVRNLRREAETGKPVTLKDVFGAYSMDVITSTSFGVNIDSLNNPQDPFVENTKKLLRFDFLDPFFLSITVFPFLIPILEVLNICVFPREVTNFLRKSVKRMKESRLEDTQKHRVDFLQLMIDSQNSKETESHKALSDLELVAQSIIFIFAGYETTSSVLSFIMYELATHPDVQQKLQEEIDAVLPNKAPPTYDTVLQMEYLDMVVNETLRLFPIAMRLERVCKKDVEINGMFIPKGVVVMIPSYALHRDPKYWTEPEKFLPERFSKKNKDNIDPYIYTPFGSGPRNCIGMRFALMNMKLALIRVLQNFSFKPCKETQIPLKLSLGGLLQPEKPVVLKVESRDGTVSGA
How it was run: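 Luminescent CYP3A4 activity readout: compounds plus enzyme-substrate mix 10 min at room temperature, reaction started with NADPH regenerating system for 1 h, stopped with detection reagent, read after 20 min. Ketoconazole served as control.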

[10] = target: Cytochrome P450 2C9 (Homo sapiens) (UniProt P11712); assay: Cytochrome P450 family 2 subfamily C member 9 (CYP2C9) small molecule antagonists: luciferase biochemical (cell-free) qHTS assay (AID 1645842; active = well fitted curve in the direction sought with a large enough effect in the repeat runs; an effect the other way counts as inactive or inconclusive; also: series mostly up to about 57 µM; nearly all actives have a fitted effect of over 55% in size)
Cytochrome P450 2C9 (Homo sapiens), sequence (P11712 whole entry, looked up): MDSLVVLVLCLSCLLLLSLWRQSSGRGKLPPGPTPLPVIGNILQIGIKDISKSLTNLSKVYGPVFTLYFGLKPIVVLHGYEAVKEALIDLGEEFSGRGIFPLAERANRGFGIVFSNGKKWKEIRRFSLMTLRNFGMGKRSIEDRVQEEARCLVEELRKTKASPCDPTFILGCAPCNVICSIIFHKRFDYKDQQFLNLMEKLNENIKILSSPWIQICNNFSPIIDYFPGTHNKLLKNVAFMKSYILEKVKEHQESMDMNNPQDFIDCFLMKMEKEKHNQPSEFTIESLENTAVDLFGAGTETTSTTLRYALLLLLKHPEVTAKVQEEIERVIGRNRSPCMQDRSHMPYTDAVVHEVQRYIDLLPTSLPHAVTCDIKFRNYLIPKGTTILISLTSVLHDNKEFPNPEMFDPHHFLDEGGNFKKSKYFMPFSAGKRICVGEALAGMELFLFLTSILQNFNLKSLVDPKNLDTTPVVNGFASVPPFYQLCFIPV
How it was run: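 P450-Glo CYP2C9 system: proluciferin substrate with enzyme in mix containing 0.4% BSA, 10 min at room temperature, then NADPH regeneration solution added and incubated 1 h at 37C. Detection reagent stopped reaction; luminescence read after 20 min as RLU.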

[11] = qHTS to identify inhibitors of the type 1 interferon - major histocompatibility complex class I in skeletal muscle: primary screen against the NCATS Mechanism Interrogation Plate v5.0 (MIPE) Libary (AID 1347411); also: nearly all actives have a fitted effect of over 65% in size
How it was run: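 Luminescence from CRISPR HiBit-tagged endogenous HLA-B in human myoblasts reported MHC class I level after 24 h of IFN-beta (4 ng/ml) plus compound. Compounds ran as 11-point 1:3 series, top 46 uM final.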

[12] = Primary qHTS for inhibitors of nuclear receptor binding SET domain protein 2 (NSD2) in an isogenic RCH-ACV NSD2 p.E1099K mutant (9B) (AID 1645876); also: nearly all actives have a fitted effect of over 70% in size
[13] = Primary qHTS for inhibitors of nuclear receptor binding SET domain protein 2 (NSD2) in an RCH-ACV wild type WT cells (2C) (AID 1645877); also: nearly all actives have a fitted effect of over 70% in size
[14] = target: N-terminal Xaa-Pro-Lys N-methyltransferase 1 (Homo sapiens) (UniProt Q9BV86); assay: Confirmatory qHTS for Inhibitors of N-terminal methyltransferase 1 (NTMT1): MTaseGlo Assay (AID 1645874);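 also: luminescence from SAH made as NTMT1 methylates SPKRIA peptide using SAM; series mostly up to about 100 µM; nearly all actives have a fitted effect of over 65% in size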
N-terminal Xaa-Pro-Lys N-methyltransferase 1 (Homo sapiens), sequence (Q9BV86 whole entry, looked up): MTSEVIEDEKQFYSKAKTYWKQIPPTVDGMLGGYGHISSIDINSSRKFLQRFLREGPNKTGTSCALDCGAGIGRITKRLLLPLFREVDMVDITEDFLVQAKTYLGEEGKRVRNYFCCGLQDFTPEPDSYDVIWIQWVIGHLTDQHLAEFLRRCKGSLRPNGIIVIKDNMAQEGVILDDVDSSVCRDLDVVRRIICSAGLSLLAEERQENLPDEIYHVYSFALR
How it was run: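 Enzyme mix (125 nM NTMT1, 100 uM SAM) + compound, 15 min RT; + 1 uM SPKRIA, 30 min RT, dark; MTase-Glo reagent 30 min, detection solution 30 min; luminescence. % inhibition vs no-enzyme/DMSO controls, 4-parameter Hill fit.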

[15] = Viability qHTS for inhibitors of the SERCaMP assay screened against the NCATS CANVASS Library (AID 1347400); also: series mostly up to about 92 µM; nearly all actives have a fitted effect of over 70% in size
How it was run: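 CellTiter-Glo luminescence measured cytotoxicity after 48 h at 37C of compound treatment (11-point series). Cells were SH-SY5Y-GLuc SERCaMP MJH297 derivatives, seeded at 1000 per well 4 h beforehand.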

[16] = Redox Reaction Profiling qHTS: Assay Interference Panel against the NCATS CANVASS Library (AID 1347401)
How it was run: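 Redox-cycling liability assessed as DTT-driven conversion of resazurin (5 uM, with 200 uM DTT, HEPES pH 7.3) to fluorescent resorufin. Fluorescence at 525/598 nm measured initially and after 15 min dark incubation.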

Measured: Potency

CCCCCCCCCCCCCCCCN
inactive: [1] | [2] | [3] | [4] | [5] | [6] | [7] | [8] | [9] | [10]

C/C=C/C(=O)N(CC)c1ccccc1C
inactive: [1] | [11] | [2] | [3] | [4] | [5] | [7] | [8] | [9] | [12] | [13]

Cc1onc(-c2ccccc2)c1-c1ccc(S(N)(=O)=O)cc1
inactive: [1] | [11] | [2] | [3] | [5] | [6] | [7]

NC(=O)c1ccc([N+](=O)[O-])cc1Cl
inactive: [1] | [2] | [3] | [4] | [5] | [6] | [7] | [8] | [10]

CCN(CC)S(=O)(=O)c1ccc(C(=O)O)cc1
inactive: [1] | [2] | [3] | [4] | [5] | [6] | [7] | [8] | [9] | [12] | [13]

CCN(CC)CC1CCCCN1CC(=O)N1c2ccccc2C(=O)Nc2cccnc21 (stereo not drawn)
inactive: [1] | [2] | [3] | [4] | [5] | [6] | [7] | [8] | [9]

O=c1[nH]cnc2nc[nH]c12
inactive: [1] | [2] | [3] | [4] | [5] | [6] | [7] | [8] | [10] | [14] | [12] | [13]

C[C@@H]1O[C@@H](OC[C@H]2O[C@@H](Oc3c(-c4ccc(O)c(O)c4)oc4cc(O)cc(O)c4c3=O)[C@H](O)[C@@H](O)[C@@H]2O)[C@H](O)[C@H](O)[C@H]1O
inactive: [15] | [16] | [1] | [2] | [3] | [4] | [5] | [7] | [8] | [10] | [12] | [13]

O=c1[nH]c2cc(C(F)(F)F)c(N3CCOCC3)cc2n(CP(=O)(O)O)c1=O
inactive: [1] | [2] | [3] | [4] | [5] | [6] | [7] | [8] | [10]

CCS(=O)(=O)CCn1c([N+](=O)[O-])cnc1C
inactive: [1] | [2] | [3] | [4] | [5] | [6] | [7]

CCCCCOC(=O)Nc1nc(=O)n([C@@H]2O[C@H](C)[C@@H](O)[C@H]2O)cc1F
inactive: [1] | [11] | [2] | [3] | [4] | [5] | [7] | [8] | [10] | [12] | [13]
